# ssDAF12 agonist – S. stercoralis DAF-12 nuclear receptor activators, primary screen, cell-based, luminescence, HEK293, GRIP1 co-expression, lit1-tk-luc; 370,000 tested, 1% active; HEK293 ssDAF-12/GRIP1 lit1-tk-luc reporter; % of 3 µM dafachronic acid response; activation, % at 6.8 µM;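 active means activation above the mean over all tested compounds plus 3 SD, cut at about 0.9% in these data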
# hgDAF-12 ag – H. glycines DAF-12 receptor agonists, primary screen, cell-based, luminescence, HEK293, GAL4 fusion, UAS-luciferase; Nuclear hormone receptor DAF-12 (Heterodera glycines), GAL4 fusion; activation, % at 6.8 µM; HEK293 GAL4-hgDAF12 UAS-luciferase reporter, agonist luminescence; normalized to butyrate control; 370,000 tested, 1.8% active;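 active means activation above a cutoff set at the mean of all screened compounds plus 3 SD, cut at about 10% in these data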
# DAX1 inh-1 – DAX1 (NR0B1) inhibitors, primary screen, cell-based, HEK293, Gal4-DAX1, luciferase luminescence; inhibition, % at 6.75 µM; 340,000 tested, 0.99% active; HEK293 Gal4-DAX1 luciferase reporter; AID 504766, 2011;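 active means inhibition above the mean over all tested compounds plus 3 SD, cut at about 4.2% in these data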;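 further: inhibition shows as a rise in luminescence from relieved DAX1 repression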
# Target sequence (P51843 207-470 limits assumed): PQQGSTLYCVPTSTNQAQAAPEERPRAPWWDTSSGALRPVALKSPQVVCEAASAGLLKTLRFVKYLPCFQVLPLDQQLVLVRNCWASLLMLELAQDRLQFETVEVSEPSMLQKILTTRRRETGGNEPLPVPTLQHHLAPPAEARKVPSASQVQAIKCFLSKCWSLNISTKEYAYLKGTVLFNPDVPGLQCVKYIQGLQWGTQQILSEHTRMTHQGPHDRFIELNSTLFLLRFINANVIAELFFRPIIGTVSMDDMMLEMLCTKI
# hcDAF12 agonist – H. contortus DAF-12 nuclear receptor activators, primary screen, cell-based, luminescence, HEK293, lit1-tk-luc reporter; HEK293 hcDAF-12 lit1-tk-luc reporter; 0% DMSO, 100% Δ7-dafachronic acid; activation, % at 6.8 µM; 370,000 tested, 1.4% active; AID 652067, 2013;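 active means activation above the mean of all tested compounds plus 3 SD, cut at about 5.5% in these data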
# DAX1 inh-2 – DAX1 (NR0B1) inhibitors on StAR promoter, primary screen, cell-based, luminescence, SF-1 (NR5A1), full-length DAX-1 | HEK293T StAR-luciferase reporter, SF-1/DAX-1 repression relief | inhibition, % at 6.8 µM | 370,000 tested, 1.1% active;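 active means inhibition above the mean over all tested compounds plus 3 SD, cut at about 3.6% in these data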;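 further: higher inhibition means more luminescence from relief of DAX-1 repression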
# Hits are given with their value; . = inactive; / = no result shown. This is a sample that favours compounds with a hit; in the whole collection about 4.1% have one here.
SMILES,ssDAF12 agonist,hgDAF-12 ag,DAX1 inh-1,hcDAF12 agonist,DAX1 inh-2
COCCN(C(=O)COC(=O)c1ccc2c(c1)OCO2)c1c(N)n(Cc2ccccc2)c(=O)[nH]c1=O,.,.,4.4,.,.
CC(C)Oc1ccc(Oc2ccc(C#C[C@H](C)N3C(=O)c4ccccc4C3=O)cc2)cn1,.,.,/,.,/
COc1cc(NC2c3ccccc3C(=O)N2c2cc(C)ccn2)cc(OC)c1OC (stereo unspecified),.,.,.,.,.
COc1ccc(C(=O)COC(=O)[C@H](C)NS(=O)(=O)c2ccc(NC(C)=O)cc2)cc1OC,.,.,.,.,.
O=C(O)Cc1sc(-c2ccc(Cl)cc2)nc1-c1ccccc1,.,.,.,.,.
O=C(OCc1cc([N+](=O)[O-])cc2c1OCOC2)c1ccc2ccccc2n1,.,.,.,.,.
Cc1ccc(CNC(=O)CSCc2ccccc2F)cc1,.,13,.,.,.
C=CCc1c(C)nc(N2CCSCC2)[nH]c1=O,.,.,4.3,.,.
COc1ccc(C2=NN(CN3C(=O)C(=O)c4ccccc43)C(c3ccc(OC)cc3)C2)cc1 (stereo unspecified),.,11.1,.,.,.
OC(CN1CCOCC1)Cn1c2ccccc2c2ccccc21 (stereo unspecified),.,.,.,.,.
O=C(NNC(=O)c1ccccc1Cl)c1csc(N2CCOCC2)n1,.,.,.,.,.
C/C=C/C=C/C(=O)c1cc(C)c(OC(=O)CNC(=O)OC(C)(C)C)c(C)c1O,.,.,/,.,.
CN=c1scc(C)n1/N=C/c1ccc2c(c1)OCO2,.,11,.,9.6,5.6
CNc1nc(N)c([N+](=O)[O-])c(NCC2CCCO2)n1 (stereo unspecified),.,.,5.2,.,.
Cc1c(C(C)(C(=O)O)c2c(C)n(C)c3ccccc23)c2ccccc2n1C,.,.,/,5.7,.
Cc1ccccc1NC(=O)C1Cc2ccccc2CN1C(=O)c1ccco1 (stereo unspecified),.,.,5.4,.,.
CCOC(=O)C1=CCN(S(=O)(=O)c2ccccc2F)C1c1ccc(F)cc1 (stereo unspecified),.,.,/,.,.
COc1ccc2c(c1)CCC1(C)CC(=O)C(Br)=C21 (stereo unspecified),.,.,.,.,.
O=c1[nH]c(=O)n([C@H]2C[C@H](O)[C@@H](CO)O2)cc1F,.,.,.,.,.
CCCCCCN1CCS(=O)(=O)N(Cc2ccc(F)cc2)C(C(=O)OC)C1 (stereo unspecified),.,.,/,.,.
Cc1ccc(-c2cc(NC=O)c3ncc(-c4cnn(C)c4)n3c2)cc1,.,.,/,.,.
O=C(c1cc2cc(Cl)ccc2[nH]1)N1CCN(C(=O)c2ccco2)CC1,.,.,.,5.9,.
Cc1nc2c(-c3ccc(F)cc3)cnn2c2c1CCC2,.,.,.,5.7,.
CSc1nc(C)cc(Oc2ccc(=O)[nH]n2)n1,.,.,5.8,.,.
CCCCSc1nsc(NC(C)=O)n1,.,.,.,.,.
SMILES,ssDAF12 agonist,hgDAF-12 ag,DAX1 inh-1,hcDAF12 agonist,DAX1 inh-2
O=C(O)c1ccc(N=Nc2c(O)[nH]c3ccc(Br)cc23)cc1,.,11,.,.,.
Cc1cc(C(=O)Nc2cccc3cccnc23)ccc1[N+](=O)[O-],.,.,.,5.9,.
CC(C)(C)c1ccc(-c2noc(CCC(=O)NC3CC3)n2)cc1,.,.,/,.,/
C/C(Cc1ccccc1)=N/NC(=O)CNC(=O)C(c1ccccc1)c1ccccc1,.,.,.,6.0,.
C/C(C=NNC(=O)c1cc(-c2ccc(Cl)cc2)n[nH]1)=C\c1ccccc1,.,.,/,.,.
CCN1CC=C2C(C#N)=C(N)C(C#N)(C#N)C(CCc3ccccc3)C2C1 (stereo unspecified),1.0,.,.,.,.
COC(=O)C1C/C(=N\NS(=O)(=O)c2ccc(C)cc2)c2ccccc2C1 (stereo unspecified),.,.,.,.,.
Cc1cc(C(=O)O)ccc1N/C=C1\CCCC(C)C1=O (stereo unspecified),.,11,.,.,.
Cc1cc(NC(=O)NC(=O)c2ccc(F)cc2F)n[nH]1,.,10.8,.,.,.
COC(=O)CCC(=O)OC,.,.,4.4,.,.
CCCCCCCCN1C(=O)N2Cc3cc(F)ccc3C2CS1(=O)=O (stereo unspecified),.,.,/,.,.
Cn1c(C(=O)NCCCN2CCCCCC2)cc2c(=O)n(C)c3ccccc3c21,.,.,.,.,.
O=C(Nc1ccccc1)Nc1ncc([N+](=O)[O-])s1,.,.,.,.,3.7
O=C(/C=C/c1cccs1)NNC(=O)c1ccccc1,.,.,.,6.0,.
CC(=O)Nc1ccc(S(=O)(=O)N2CCC(c3nc4ccc(C)cc4[nH]3)CC2)cc1,.,.,4.4,.,.
Fc1ccc(N2CCN(C3=Nc4ccccc4Sc4ccccc43)CC2)cc1,1.3,.,/,.,.
O=C(CSc1nncs1)NC(=O)Nc1ccc2c(c1)OCCO2,.,12,.,.,.
Nc1[nH]c(C(=O)c2ccccc2)c(-c2ccc3ccccc3c2)c1C(=O)NCc1cccc2ccccc12,.,.,/,.,.
NC(=O)c1c(NC(=O)CN2CCN(S(=O)(=O)c3ccccc3)CC2)sc2c1CCC2,.,.,.,.,.
CCOC(=O)c1nnn(CC(=O)N2N=C(c3ccccc3)CC2c2ccccc2)c1C(=O)OCC (stereo unspecified),.,.,5.1,.,.
COc1ccc(NC(=S)N2CCCC2)c(OC)c1,.,.,4.6,.,.
Clc1ccc2oc(-c3ccccc3)nc2c1,.,.,.,.,.
CCCC[C@@H]1CNC(=O)C(=O)N1CCCC,.,.,/,.,.
Cc1cc(C)n(CCN(C)C(=O)CCc2nnc(CCC3CCCCC3)o2)n1,1.2,11.9,.,.,.
Cc1ccccc1C(=O)N[C@@H](Cc1cccnc1)C(=O)N1CCC[C@H]1C(=O)NCCc1ccccc1Cl,.,.,/,.,.
Nc1c(C(=O)O)cnc2c(-c3ccc(Cl)cc3)cnn12,1.0,12,.,6.4,.
